The target in assay [1] is Lysosomal acid glucosylceramidase (Homo sapiens) (UniProt P04062). In words: Glucocerebrosidase-p2 (AID 348; in the data active = potency below about 10 µM; also: potency is read from the fitted curve at half-maximal effect). The conditions noted are these: purified GBA, blue fluorogenic substrate, 40 min. In outline:
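Normal human glucocerebrosidase (0.2 nM) with blue fluorogenic substrate (80 uM final) in citrate/phosphate pH 5.9 with 10mM sodium taurocholate, 0.01% tween-20; 40 min RT, NaOH/glycine stop; fluorescence Ex 365/Em 440; AC50 from a titration from 0.6 nM upwards.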

Assay [2] deals with Cytochrome P450 1A2 (Homo sapiens) (UniProt P05177). In words: p450-cyp1a2 (AID 410; calls by dose curve; also: potency is read from the fitted curve at half-maximal effect). The conditions noted are these: recombinant CYP1A2, luciferin-ME demethylation, luminescence; series mostly up to 57 µM. In outline: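 Read-out is luminescence from luciferin produced by CYP1A2 demethylation of Luciferin-ME (100uM, at Km). Detection reagent stopped the 60 min NADPH-dependent reaction; signals were normalized to 57 uM furafylline.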

A short description of assay [3]: NFAT Signaling Pathway (AID 444).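 Also: carbachol stimulus at about its EC50 of 1 µM final; % is scaled to controls: 0 for no effect and ±100 for the full control effect.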 The note with it: Jurkat NFAT-bla M1, carbachol, beta-lactamase ratio, 5 h; at 7.69 µM (top of the series) unless noted. In outline: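 Jurkat cells with NFAT-driven β-lactamase reporter and co-expressed M1 receptor, stimulated with carbachol (final 1 uM, ~EC50), compound titration, 5 h at 37 °C. CCF4 loaded 1 h at RT; 460/530 nm ratio gave %activity and AC50.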

Assay [4] can be described thus: Stat Signaling Pathway (AID 446).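 Also: ME-180 cervical cancer cells given 40 pM IL-6 alongside compound; SIE-controlled beta-lactamase reporter measured as 460/530 nm FRET emission ratio; % is scaled to controls: 0 for no effect and ±100 for the full control effect.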 The conditions noted are these: ME-180 SIE beta-lactamase reporter, IL-6 stimulated, 5 h; at 7.69 µM (top of the series) unless noted. The procedure, abridged: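 Normalization used AC90 stimulation (300 pM IL-6) and AC90 inhibition (125 nM pan-JAK inhibitor at 40 pM IL-6). The underlying signal is SIE-driven beta-lactamase in ME-180 cells after 5 h IL-6 exposure with compound.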

Assay [5] has as its target Glucocorticoid receptor (Homo sapiens) (UniProt P04150). In words: GR-GFP Redistribution (AID 450;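 active = compounds whose dose series gives a full or clear partial fitted curve of increased nuclear translocation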; also: potency is read from the fitted curve at half-maximal effect). The note with it: U2OS GR-GFP nuclear translocation, laser cytometry, 2 h.
The target is the same in assay [6]. Description: GR-EFC Redistribution (AID 451; calls by dose curve; also: potency is read from the fitted curve at half-maximal effect). The conditions noted are these: CHO-K1 GR-EFC translocation, beta-gal luminescence, 2 h. In outline: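 CHO-K1 cells expressing nuclear EA and GR-ED fragments of b-gal; compounds titrated up to 46 uM final, 2 h at 37 C. GR nuclear translocation read as complemented b-gal luminescence after 1 h RT detection.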
Assay [7] deals with Mitogen-activated protein kinase 10 (Mus musculus) (UniProt Q61831). Description: JNK3 AlphaScreen Assay (AID 530).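 Also: kinase came from lysate of stimulated human HepG2 cells; signal reports phosphorylation of biotinylated GST-cJun 1-79 at Ser73 with 10 µM ATP; % is scaled to controls: 0 for no effect and ±100 for the full control effect.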 The conditions noted are these: JNK3 lysate, c-Jun phosphorylation; series mostly up to 57.1 µM. In outline: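 HepG2 lysate (IL-1b/TNFa pre-activated) + biotin-GST-cJun 1-79 + anti-pSer73 cJun; cpd titration, 15 min RT; ATP 10 uM start; Tris pH 7.6, MgCl2, DTT, vanadate; beads in EDTA buffer; AlphaScreen.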

Assay [8] addresses 3',5'-cyclic-AMP phosphodiesterase 4B (Homo sapiens) (UniProt Q07343). Description: qHTS Assay for Inhibitors of PDE-IV (AID 607; active = well fitted activation curve with a large enough effect in the main read-out, with a control signal flat, not every such curve was filed as active; also: % of control where 0% means no effect). The note with it: HEK293 ACTOne CNG channel cells, membrane potential fluorescence; series mostly up to 22.9 µM. The procedure, abridged: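 HEK293 ACTOne cells with CNG channel (1000/well), endogenous PDE4; membrane potential dye, compounds up to 22.9 uM final. Fluorescence Ex 535/Em 590; RO 20-1724 (100 uM final) as reference.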
A general note: qHTS replaces the single test concentration by a dilution series.

The nature of assay [9]: qHTS Assay for Identification of Small Molecule Agonists for Hypoxia Response Element Signaling Pathway (AID 914; active = well fitted activation curve with a large enough effect in the signal ratio, with a control signal flat, not every such curve was filed as active; the % refers to the signal ratio; also: potency is read from the fitted curve at half-maximal effect). The conditions noted are these: ME-180 HRE-bla reporter, beta-lactamase ratio, CoCl2, 17 h; activation: stronger effect = higher value. The procedure, abridged: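 Positive modulation of EC50 CoCl2-induced hypoxia response element signaling is measured in ME-180 cells with a beta-lactamase reporter. Compounds are titrated, incubation runs 17 hours, and %Activity derives from the blue/green ratio.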

Assay [10] can be described thus: Primary qHTS for small molecule stabilizers of the endoplasmic reticulum resident proteome: Secreted ER Calcium Modulated Protein (SERCaMP) assay (AID 1508630; active = well fitted curve in the direction sought with a large enough effect; an effect the other way counts as inactive or inconclusive; also: % is scaled to controls: 0 for no effect and ±100 for the full control effect). The conditions noted are these: SH-SY5Y GLuc-SERCaMP (Gaussia luciferase released on ER calcium loss) secretion, thapsigargin, luminescence; series mostly up to 38.4 µM. In outline:
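The SH-SY5Y reporter protocol was run at 3 concentrations up to 38.3 uM (primary) or 11 concentrations (follow-up): 16 h compound, 100 nM thapsigargin for 4 h, then extracellular luciferase luminescence.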

Assay [11] deals with Cytochrome P450 3A4 (Homo sapiens) (UniProt P08684). In words: qHTS Assay for Inhibitors and Substrates of Cytochrome P450 3A4 (AID 884; active = well fitted curve in the direction sought with a large enough effect; an effect the other way counts as inactive or inconclusive; also: nearly all actives have a fitted effect of over 50% in size; also: potency is read from the fitted curve at half-maximal effect). The note with it: recombinant CYP3A4, Luciferin-PPXE luminescence; series mostly up to 57.1 µM. In outline:
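Luminescent readout of luciferin produced by CYP3A4 (20 nM) dealkylation of Luciferin-PPXE, 25 uM (its KM). NADPH-driven reaction ran 60 min at RT after 10 min compound preincubation; data scaled to 57 uM ketoconazole as 100% inhibition.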

For assay [12] the target is unchanged. In words: qHTS Assay for Activators of Cytochrome P450 3A4 (AID 885; active = well fitted curve in the direction sought with a large enough effect; an effect the other way counts as inactive or inconclusive; also: nearly all actives have a fitted effect of over 65% in size; also: potency is read from the fitted curve at half-maximal effect). The note with it: recombinant CYP3A4, Luciferin-PPXE luminescence, 60 min; series mostly up to 57.1 µM. In outline:
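Human CYP3A4 dealkylates Luciferin-PPXE to luciferin, which luciferase detection converts to light. Substrate was at its KM (25uM), buffer 200mM KPO4, reaction 60 min at RT.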

A short description of assay [13]: AP1 Signaling Pathway (AID 357). The conditions noted are these: ME-180 (cervical carcinoma) AP-1-bla reporter, EGF-induced, beta-lactamase ratio, 5 h; at 7.69 µM (top of the series) unless noted. In outline:
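First, ME-180 AP-1-bla cells were cultured overnight at 37 °C in low-serum Opti-MEM. Next, titrated compounds with EC50 EGF were incubated 5 hours. Finally, CCF4 was added for 2.5 hours and the 460/530 nm ratio recorded.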

Values without a mark were called inactive. Results filed as inconclusive are left out. Active and inactive are the calls of the source. Unless noted, calls follow the shape of the dose curve; as a rule, active = well fitted curve in either direction with a large enough effect (not every such curve was filed as active); inconclusive = small, poorly fitted or top-dose-only effect, or another doubt; inactive = flat fitted curve, though single readings scatter.

3',5'-cyclic-AMP phosphodiesterase 4B (Homo sapiens), sequence (Q07343 whole entry, looked up): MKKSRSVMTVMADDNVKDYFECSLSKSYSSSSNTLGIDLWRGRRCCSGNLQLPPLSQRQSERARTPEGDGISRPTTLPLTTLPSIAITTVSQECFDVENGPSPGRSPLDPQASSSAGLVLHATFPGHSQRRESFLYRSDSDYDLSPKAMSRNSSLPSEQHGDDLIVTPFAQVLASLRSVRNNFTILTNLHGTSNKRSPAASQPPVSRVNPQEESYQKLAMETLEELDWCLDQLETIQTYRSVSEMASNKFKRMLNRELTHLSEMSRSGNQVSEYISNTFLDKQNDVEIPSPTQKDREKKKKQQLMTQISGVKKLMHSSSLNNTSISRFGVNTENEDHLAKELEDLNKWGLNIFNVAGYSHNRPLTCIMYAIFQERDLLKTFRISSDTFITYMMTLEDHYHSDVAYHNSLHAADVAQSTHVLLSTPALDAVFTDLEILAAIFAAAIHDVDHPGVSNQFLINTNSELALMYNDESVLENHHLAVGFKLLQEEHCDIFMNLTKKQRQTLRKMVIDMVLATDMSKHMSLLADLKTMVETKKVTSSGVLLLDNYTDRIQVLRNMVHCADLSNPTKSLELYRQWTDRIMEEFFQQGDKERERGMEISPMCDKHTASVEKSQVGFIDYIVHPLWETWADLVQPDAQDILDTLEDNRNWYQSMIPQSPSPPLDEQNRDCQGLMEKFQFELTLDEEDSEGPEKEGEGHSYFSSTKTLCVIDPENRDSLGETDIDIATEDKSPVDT
Cytochrome P450 1A2 (Homo sapiens), sequence (P05177 whole entry, looked up): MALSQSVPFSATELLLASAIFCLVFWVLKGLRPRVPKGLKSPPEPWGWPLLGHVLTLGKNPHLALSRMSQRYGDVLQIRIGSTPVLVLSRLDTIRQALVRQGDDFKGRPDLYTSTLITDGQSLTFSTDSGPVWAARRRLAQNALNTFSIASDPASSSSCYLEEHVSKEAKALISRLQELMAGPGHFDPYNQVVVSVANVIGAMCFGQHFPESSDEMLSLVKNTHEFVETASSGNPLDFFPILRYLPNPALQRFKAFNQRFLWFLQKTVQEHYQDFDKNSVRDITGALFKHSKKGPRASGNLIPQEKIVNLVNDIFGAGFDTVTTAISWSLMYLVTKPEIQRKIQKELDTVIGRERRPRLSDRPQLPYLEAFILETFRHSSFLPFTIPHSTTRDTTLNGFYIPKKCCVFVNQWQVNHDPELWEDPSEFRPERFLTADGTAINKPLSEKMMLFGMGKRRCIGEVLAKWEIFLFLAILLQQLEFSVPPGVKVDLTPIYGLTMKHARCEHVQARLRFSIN
Cytochrome P450 3A4 (Homo sapiens), sequence (P08684 whole entry, looked up): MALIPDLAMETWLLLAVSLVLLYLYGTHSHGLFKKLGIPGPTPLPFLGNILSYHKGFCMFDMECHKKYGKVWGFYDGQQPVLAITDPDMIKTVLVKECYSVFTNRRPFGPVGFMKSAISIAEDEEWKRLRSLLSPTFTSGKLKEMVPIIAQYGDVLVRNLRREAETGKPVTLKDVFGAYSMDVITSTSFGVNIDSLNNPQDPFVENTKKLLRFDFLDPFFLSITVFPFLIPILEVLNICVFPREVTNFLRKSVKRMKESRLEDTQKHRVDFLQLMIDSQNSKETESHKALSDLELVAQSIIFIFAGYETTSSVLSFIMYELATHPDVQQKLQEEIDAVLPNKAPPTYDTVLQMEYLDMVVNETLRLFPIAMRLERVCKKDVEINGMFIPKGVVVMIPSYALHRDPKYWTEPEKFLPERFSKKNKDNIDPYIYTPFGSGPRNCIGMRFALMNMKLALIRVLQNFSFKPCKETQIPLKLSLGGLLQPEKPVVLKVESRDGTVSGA
Lysosomal acid glucosylceramidase (Homo sapiens), sequence (P04062 whole entry, looked up): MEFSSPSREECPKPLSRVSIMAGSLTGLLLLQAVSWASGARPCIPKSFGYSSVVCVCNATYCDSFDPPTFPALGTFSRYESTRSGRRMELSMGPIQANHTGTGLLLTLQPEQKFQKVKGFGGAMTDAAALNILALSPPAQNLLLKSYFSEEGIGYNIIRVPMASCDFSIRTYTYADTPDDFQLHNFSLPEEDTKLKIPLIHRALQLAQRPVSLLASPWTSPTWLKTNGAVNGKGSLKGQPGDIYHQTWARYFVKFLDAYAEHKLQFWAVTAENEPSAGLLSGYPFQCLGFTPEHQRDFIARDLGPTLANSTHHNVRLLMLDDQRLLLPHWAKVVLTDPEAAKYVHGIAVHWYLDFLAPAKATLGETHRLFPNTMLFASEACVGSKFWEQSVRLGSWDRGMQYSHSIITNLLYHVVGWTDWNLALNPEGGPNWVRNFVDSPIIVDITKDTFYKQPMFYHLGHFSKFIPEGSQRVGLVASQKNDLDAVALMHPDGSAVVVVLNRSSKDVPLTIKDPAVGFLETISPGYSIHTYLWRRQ
Glucocorticoid receptor (Homo sapiens), sequence (P04150 whole entry, looked up, the tested form may be a part): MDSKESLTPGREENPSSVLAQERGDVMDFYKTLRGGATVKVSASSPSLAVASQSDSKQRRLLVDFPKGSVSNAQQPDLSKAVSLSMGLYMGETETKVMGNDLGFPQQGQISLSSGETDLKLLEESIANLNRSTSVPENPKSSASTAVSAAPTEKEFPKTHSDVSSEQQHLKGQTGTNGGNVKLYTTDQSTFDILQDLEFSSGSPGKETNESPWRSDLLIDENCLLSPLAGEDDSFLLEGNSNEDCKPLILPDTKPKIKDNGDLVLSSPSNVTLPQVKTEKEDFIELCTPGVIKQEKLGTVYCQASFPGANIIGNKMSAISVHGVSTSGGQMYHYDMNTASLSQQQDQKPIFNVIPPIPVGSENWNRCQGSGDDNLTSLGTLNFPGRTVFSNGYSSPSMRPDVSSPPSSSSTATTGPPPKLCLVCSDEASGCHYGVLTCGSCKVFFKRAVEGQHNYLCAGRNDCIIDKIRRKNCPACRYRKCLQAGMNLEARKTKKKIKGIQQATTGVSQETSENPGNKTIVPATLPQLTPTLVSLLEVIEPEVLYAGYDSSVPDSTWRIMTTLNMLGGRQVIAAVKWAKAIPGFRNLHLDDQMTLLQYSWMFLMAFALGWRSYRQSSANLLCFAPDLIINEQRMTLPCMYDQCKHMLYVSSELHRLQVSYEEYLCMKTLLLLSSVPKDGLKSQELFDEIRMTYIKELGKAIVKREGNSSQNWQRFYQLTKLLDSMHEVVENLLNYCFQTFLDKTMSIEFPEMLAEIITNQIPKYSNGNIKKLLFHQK

For `COc1ccc(-n2c(=O)c(-c3ccc(Cl)cc3)nc3cnc(N4CCOCC4)nc32)cc1`, the Potency in [1] was > 11.4 µM; in [2], 15.8 µM (active); in assay [5], > 9.22 µM; in [6] it was > 46 µM; in assay [9] it was 0.631 µM (active). The activity change, negative = inhibition in assay [3] was 23.6%. Moreover, the activity, negative = inhibition in [4] is 88.4% [activator] (active). Further, the Potency result in assay [7] and in [8] was “inactive” throughout. In addition, the outcome in assay [10] was inactive.
Regarding `Cn1c(=O)c(-c2ccc(Cl)cc2)nc2cnc(Oc3ccccc3)nc21`, the Potency in [1] was > 11.4 µM; in assay [2], 0.2 µM (active); in assay [5] it was > 9.22 µM; in assay [6], > 46 µM; in [12], 20 µM (active). Moreover, in assay [4], the activity, negative = inhibition was 2.85%. The Potency entry in [7], in assay [8] and in [11] was “inactive” throughout. In addition, the outcome in assay [10] was inactive.
As to `CC(C)NC(=O)N1CC[C@@]2(CCCN(C(=O)c3ccco3)C2)C1`, the activity change, negative = inhibition was -6.33% in assay [13] and 5.58% in assay [3]. For the same compound, in [4], the activity, negative = inhibition is 8.1%. The Potency in assay [6] was > 46 µM. Besides, the Potency entry in assay [7] and in assay [8] was “inactive” each time. In addition, the outcome in assay [10] was inactive.
As for `COc1ccc(Oc2ncc3ncc(=O)n(CCc4ccccc4)c3n2)cc1`, the activity change, negative = inhibition in assay [13] is -14.7%; in assay [3], -16.6%. The Potency in [2] was 0.631 µM (active); in assay [5], > 9.22 µM; in assay [6] it was > 46 µM; in assay [11], 1.26 µM (active). Besides, in assay [4], the activity, negative = inhibition was 3.46%. The Potency result in assay [7] and in [12] was “inactive” each time. The outcome in assay [10] was inactive.
On to `COc1ccc(Oc2ncc3nc(-c4cccs4)c(=O)n(Cc4cccs4)c3n2)cc1`, for which the Potency in assay [1] was > 11.4 µM; in [5] it was > 9.22 µM; in assay [6] it was > 46 µM; in [9] it was 3.16 µM (active). The activity change, negative = inhibition in assay [3] is -3.5%. The Potency entry in [7] and in assay [8] was “inactive” throughout. Moreover, in [10], the result was inactive.
With `COc1ccc(-n2c(=O)c(-c3cc(F)cc(F)c3)nc3cnc(N4CCNCC4)nc32)cc1`, the Potency in [1] is > 11.4 µM; in [5], > 9.22 µM; in assay [6], > 46 µM; in assay [9], 3.16 µM (active). Further, the Potency entry in assay [7], in [8] and in [12] was “inactive” in each case. Besides, the outcome in assay [10] was inactive.
As for `CN(C)c1ncc2nc(-c3ccc(Cl)cc3)c(=O)n(C3CC3)c2n1`, the Potency in assay [1] is > 11.4 µM; in [5], > 9.22 µM; in assay [6], > 46 µM; in assay [9], 2.51 µM (active). The Potency entry in [7] and in [8] was “inactive” throughout. Further, in [10], the result was inactive.

The record behind these values is PubChem BioAssay (NCATS).
